# Measured values reported in PubChem BioAssay (NCATS).
# Values without a mark were called inactive. Results filed as inconclusive are left out. Entries that show only a call come without a potency. The source made the active and inactive calls. Unless noted, the call rests on the fitted dose curve; in most records, active means well fitted curve in the direction sought with a large enough effect; inconclusive means small, poorly fitted or top-dose-only effect, or another doubt; inactive means no such curve, though single readings can be large; an effect the other way counts as inactive or inconclusive.
# Legend:
# [1] = qHTS to identify inhibitors of the type 1 interferon - major histocompatibility complex class I in skeletal muscle: primary screen against the NCATS Mechanism Interrogation Plate v5.0 (MIPE) Libary (AID 1347411); further: nearly all actives have a fitted effect of over 65% in size; further: potency means the concentration at half of the fitted maximal effect
# Procedure, shortened: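 Luminescence from CRISPR HiBit-tagged endogenous HLA-B in human myoblasts reported MHC class I level after 24 h of IFN-beta (4 ng/ml) plus compound. Compounds ran as 11-point 1:3 series, top 46 uM final.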
# [2] = target: Phospholipid hydroperoxide glutathione peroxidase GPX4 (Homo sapiens) (UniProt P36969); assay: Primary qHTS Assay for Inhibitors of Recombinant Selenoprotein Glutathione Peroxidase 4 (GPX4) (AID 1845192); further: nearly all actives have a fitted effect of over 65% in size; further: potency means the concentration at half of the fitted maximal effect
# Procedure, shortened: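 Steps: GPX4 plus compound, 30 min RT; add GR/GSH/NADPH master mix; start with cumene hydroperoxide; read 340/450 nm fluorescence at 0 and 15 min. Finals were 200 nM GPX4, 1 mM GSH, 0.5 mM CHP, 0.5 mM NADPH, 100 nM GR.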
# [3] = target: DNA repair nuclease/redox regulator APEX1 (Homo sapiens) (UniProt P27695); assay: qHTS Validation Assay for Inhibitors of the Human Apurinic/apyrimidinic Endonuclease 1 (APE1) (AID 1705;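 further: TAMRA fluorescence gain over two minutes as APE1 cuts a quenched THF abasic duplex; series mostly up to about 57 µM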)
# Procedure, shortened: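 qHTS, 1536-well. APE1 + cpd 15 min RT → 50 nM TAMRA/BHQ-2 THF-abasic dsDNA substrate → kinetic fluorescence, 3 reads/60 s; delta(read3−read1) = reaction progress. No-enzyme buffer = negative control.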
# [4] = Counterscreen for APE1 Inhibitors: Fluorescent Dye Displacement Validation Assay (AID 1707)
# Procedure, shortened: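 Loss of Thiazole Orange fluorescence marks promiscuous DNA binders. The dye (250 nM) is mixed with 50 nM abasic-site dsDNA in pH7.5 Tris buffer containing MgCl2, then compounds are added and emission is read once.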
# [5] = target: Endonuclease 4 (Escherichia coli (strain K12)) (UniProt P0A6C1); assay: Counterscreen for APE1 Inhibitors: qHTS Validation Assay for Inhibitors of Endonuclease IV (AID 1708)
# Procedure, shortened: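 Conditions: 2 nM enzyme, 50 nM TAMRA/BHQ-2 substrate, pH 7.5 Tris buffer with 2 mM MgCl2, RT. Compound preincubation 15 min; readout three fluorescence reads 60 s apart, third-minus-first.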
# [6] = target: Ferritin light chain (Equus caballus) (UniProt P02791); assay: qHTS Validation Assay for Identification of Novel General Anesthetics (AID 2323); further: series mostly up to about 77 µM
# Procedure, shortened: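 Fluorescence at 535 nm (excitation 380 nm) reported loss of 1-AMA binding to horse-spleen apoferritin (10 uM) in PBS with 50% saturated 1-aminoanthracene, after 10 min room-temperature incubation with compound; values from Hill fits of normalized response.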
# [7] = Validation screen for inhibitors of Lassa infection (AID 463096; calls by dose curve)
# [8] = Validation screen for small molecules that induce DNA re-replication in MCF 10A normal breast cells (AID 463097); further: nearly all actives have a fitted effect of over 60% in size
# Procedure, shortened: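 Image-based qHTS: normal breast cells are incubated with compound for 48 hr, stained with Hoechst, and scanned for total nuclear fluorescence. Compounds raising the fraction of nuclei with elevated DNA content count as re-replication inducers.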
# [9] = Quantitative high throughput screen for delayed death inhibitors of the malarial parasite plastid, 96 hour incubation (AID 488745); further: series mostly up to about 29 µM; nearly all actives have a fitted effect of over 70% in size
# Procedure, shortened: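 Decreased firefly luciferase luminescence indicates inhibited growth of reporter-integrated P. falciparum after two generations (96 h, 37 C, 5% CO2). Infected erythrocytes at 0.1% parasitemia, 2% hematocrit, in Albumax-supplemented RPMI 1640.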
# [10] = target: Transient receptor potential cation channel subfamily V member 1 (Homo sapiens) (UniProt Q8NER1); assay: HTS Assay for Compounds that Act as Enhancers of the Vanilloid Receptor 1 (AID 488979)
# Procedure, shortened: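 TRPV1 cells loaded with Fluo-8 calcium dye; compound added and Ca2+ signal (ex 480/em 520 nm) followed 3 min, then capsaicin at EC20 added and read 2 more min to detect enhancement.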
# [11] = target: Thyrotropin-releasing hormone receptor (Homo sapiens) (UniProt P34981); assay: qHTS for Small Molecule Agonists and Allosteric Enhancers of Human TRH Receptor: Validation Screen for Agonists (AID 493127;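 active means calcium activation more than 3 SD above the typical response in the agonist read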;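 further: intracellular calcium rise by fluo-8 fluorescence before TRH EC20 addition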); conditions: TRH receptor agonist cell assay; at 2 µM; stronger effect = higher value
# Procedure, shortened: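 Compound-evoked intracellular calcium release in fluo-8-loaded TRHR cells, read kinetically on FDSS (Ex 480/Em 530, 1 s/cycle) after 23 nL pintool transfer. Agonist phase preceded 10 nM TRH EC20 addition.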
# Phospholipid hydroperoxide glutathione peroxidase GPX4 (Homo sapiens), sequence (P36969 whole entry, looked up): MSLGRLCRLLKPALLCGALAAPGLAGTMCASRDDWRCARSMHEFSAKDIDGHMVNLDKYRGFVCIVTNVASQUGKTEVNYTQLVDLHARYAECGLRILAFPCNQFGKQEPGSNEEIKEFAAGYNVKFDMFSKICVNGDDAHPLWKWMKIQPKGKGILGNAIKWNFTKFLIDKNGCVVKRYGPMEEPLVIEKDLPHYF
# DNA repair nuclease/redox regulator APEX1 (Homo sapiens), sequence (P27695 whole entry, looked up): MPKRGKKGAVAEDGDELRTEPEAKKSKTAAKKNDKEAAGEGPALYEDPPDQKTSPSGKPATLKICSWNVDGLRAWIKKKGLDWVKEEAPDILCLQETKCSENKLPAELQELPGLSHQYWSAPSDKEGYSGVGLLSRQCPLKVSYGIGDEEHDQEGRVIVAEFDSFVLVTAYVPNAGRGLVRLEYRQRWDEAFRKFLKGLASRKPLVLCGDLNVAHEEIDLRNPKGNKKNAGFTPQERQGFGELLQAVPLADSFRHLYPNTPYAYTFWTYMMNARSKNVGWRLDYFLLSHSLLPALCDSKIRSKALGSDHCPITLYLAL
# Ferritin light chain (Equus caballus), sequence (P02791 2-175 limits assumed): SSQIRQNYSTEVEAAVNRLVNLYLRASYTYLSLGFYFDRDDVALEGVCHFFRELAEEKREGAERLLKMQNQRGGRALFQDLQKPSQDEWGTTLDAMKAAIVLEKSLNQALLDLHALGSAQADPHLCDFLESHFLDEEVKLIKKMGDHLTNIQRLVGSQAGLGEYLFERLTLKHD
# Transient receptor potential cation channel subfamily V member 1 (Homo sapiens), sequence (Q8NER1 whole entry, looked up): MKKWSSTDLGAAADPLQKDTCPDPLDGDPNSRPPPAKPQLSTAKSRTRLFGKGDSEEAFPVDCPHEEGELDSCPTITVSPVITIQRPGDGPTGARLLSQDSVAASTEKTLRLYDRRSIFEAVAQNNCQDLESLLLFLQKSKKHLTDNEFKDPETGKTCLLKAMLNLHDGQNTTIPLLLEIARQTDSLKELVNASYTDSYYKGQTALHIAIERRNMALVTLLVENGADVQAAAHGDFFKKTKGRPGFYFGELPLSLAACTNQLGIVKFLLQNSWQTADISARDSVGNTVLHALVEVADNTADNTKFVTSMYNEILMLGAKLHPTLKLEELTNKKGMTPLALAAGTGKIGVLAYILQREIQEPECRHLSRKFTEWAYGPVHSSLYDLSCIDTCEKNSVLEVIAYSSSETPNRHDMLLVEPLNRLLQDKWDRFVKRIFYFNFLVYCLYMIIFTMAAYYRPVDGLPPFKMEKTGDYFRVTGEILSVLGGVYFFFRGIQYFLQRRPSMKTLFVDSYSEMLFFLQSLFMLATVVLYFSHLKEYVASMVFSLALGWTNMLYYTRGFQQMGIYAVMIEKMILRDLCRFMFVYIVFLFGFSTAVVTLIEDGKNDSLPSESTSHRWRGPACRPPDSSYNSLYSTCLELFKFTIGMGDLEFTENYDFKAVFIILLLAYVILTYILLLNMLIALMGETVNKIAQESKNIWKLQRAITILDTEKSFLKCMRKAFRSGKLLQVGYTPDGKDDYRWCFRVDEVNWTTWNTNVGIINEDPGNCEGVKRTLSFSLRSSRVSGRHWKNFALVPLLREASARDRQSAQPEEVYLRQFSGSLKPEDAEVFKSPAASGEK
# Thyrotropin-releasing hormone receptor (Homo sapiens), sequence (P34981 whole entry, looked up): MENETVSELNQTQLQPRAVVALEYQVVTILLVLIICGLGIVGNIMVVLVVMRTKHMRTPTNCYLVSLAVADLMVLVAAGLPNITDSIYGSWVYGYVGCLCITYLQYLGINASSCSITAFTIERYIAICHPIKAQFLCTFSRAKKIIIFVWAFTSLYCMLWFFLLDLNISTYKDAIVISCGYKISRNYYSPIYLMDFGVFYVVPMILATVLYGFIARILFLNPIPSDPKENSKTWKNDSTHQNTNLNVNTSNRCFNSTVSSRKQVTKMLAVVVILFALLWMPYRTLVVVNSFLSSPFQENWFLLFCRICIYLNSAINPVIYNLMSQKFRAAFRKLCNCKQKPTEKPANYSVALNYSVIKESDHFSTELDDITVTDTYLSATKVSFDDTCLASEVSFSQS
structure (smiles),measurement,setting,value
Cc1c(N)nc([C@H](CC(N)=O)NC[C@@H](N)C(N)=O)nc1C(=O)N[C@H](C(=O)N[C@@H](C)[C@H](O)[C@@H](C)C(=O)N[C@@H](C(=O)NCCc1nc(-c2nc(C(=O)NCCC[S+](C)C)cs2)cs1)[C@@H](C)O)C(O[C@H]1O[C@H](CO)[C@H](O)[C@@H](O)[C@H]1O[C@H]1O[C@H](CO)[C@@H](O)[C@H](OC(N)=O)[C@@H]1O)c1cnc[nH]1 (some centres undefined),Potency,[1],inactive
same,Potency,[2],inactive
C[C@@]12OC(=O)[C@]1([C@@H](O)[C@@H]1C=CCCC1)NC(=O)[C@@H]2CCCl,Potency,[1],0.0294 µM (active)
same,Potency,[2],inactive
COC(=O)[C@@]12OC[C@]34[C@H]([C@@H](O)[C@@H]1O)[C@@]1(C)CC(=O)C(O)=C(C)[C@@H]1C[C@H]3OC(=O)[C@H](OC(=O)/C=C(\C)C(C)C)[C@@H]24,Potency,[1],0.0658 µM (active)
same,Potency,[2],inactive
C=C(C)[C@@H]1CCC(C)=C[C@H]1c1c(O)cc(CCCCC)cc1O,Potency,[1],33 µM (active)
same,Potency,[2],17.8 µM (active)
Cn1c(COP(=O)(NCCBr)NCCBr)cnc1[N+](=O)[O-],Potency,[1],inactive
same,Potency,[2],inactive
CC(=O)OC[C@H]1O[C@@H]([S-])[C@H](OC(C)=O)[C@@H](OC(C)=O)[C@@H]1OC(C)=O.CC[PH+](CC)CC.[Au],Potency,[1],1.17 µM (active)
same,Potency,[2],inactive
COC[C@H]1OC(=O)c2coc3c2[C@@]1(C)C1=C(C3=O)[C@@H]2CC[C@H](O)[C@@]2(C)C[C@H]1OC(C)=O,Potency,[1],inactive
same,Potency,[2],inactive
Cn1c(/C=C/CO)c(CO)c2c1C(=O)C=C(N1CC1)C2=O,Potency,[1],inactive
same,Potency,[2],inactive
Cc1[nH]ncc1-c1cc2nc([C@@H]3CC4CCN3CC4)[nH]c(=O)c2s1,Potency,[1],7.39 µM (active)
same,Potency,[2],inactive
CC1(C)CC[C@]2(NC(=O)C(C)(F)F)CC[C@]3(C)[C@H](C(=O)C=C4[C@@]5(C)C=C(C#N)C(=O)C(C)(C)[C@@H]5CC[C@]43C)[C@@H]2C1,Potency,[1],1.31 µM (active)
same,Potency,[2],inactive
CC(C)(NC(=O)O[C@@H]1CN2CCC1CC2)c1csc(-c2ccc(F)cc2)n1,Potency,[1],inactive
same,Potency,[2],inactive
CC(N[C@H]1C[C@@H]1c1ccccc1)c1ccc2c(c1)OCCO2 (some centres undefined),Potency,[1],inactive
O=C(O)CNC(=O)C1C(=O)N(C2CCCCC2)C(=O)N(C2CCCCC2)C1=O,Potency,[1],inactive
same,Potency,[2],inactive
C/C=C(\C)C(=O)N[C@@H](c1ccccc1)[C@@H](O)C(=O)O[C@H]1C[C@@]2(O)[C@@H](OC(=O)c3ccccc3)[C@@H]3[C@]4(OC(C)=O)CO[C@@H]4C[C@H](O)[C@@]3(C)C(=O)[C@H](OC(C)=O)C(=C1C)C2(C)C,Potency,[1],inactive
same,Potency,[2],inactive
COc1cc2cc(c1Cl)N(C)C(=O)C[C@H](OC(=O)C(C)C)[C@]1(C)O[C@@H]1[C@H](C)[C@@H]1C[C@@](O)(NC(=O)O1)[C@H](OC)/C=C/C=C(\C)C2,Potency,[1],inactive
same,Potency,[2],inactive
CN1C(=O)[C@@H](NC(=O)[C@H](CCC(F)(F)F)[C@H](CCC(F)(F)F)C(N)=O)N=C(c2ccccc2)c2ccccc21,Potency,[1],inactive
same,Potency,[2],inactive
CC(=O)O[C@@]12CO[C@@H]1C[C@H](O)[C@@]1(C)C(=O)[C@H](O)C3=C(C)[C@@H](O)C[C@@](O)([C@@H](OC(=O)c4ccccc4)[C@H]21)C3(C)C,Potency,[1],inactive
same,Potency,[2],inactive
C[C@@H]1CC[C@@]2(OC1)O[C@H]1C[C@H]3[C@@H]4CC=C5C[C@@H](O[C@@H]6O[C@H](CO)[C@@H](O[C@@H]7O[C@@H](C)[C@H](O)[C@@H](O)[C@H]7O)[C@H](O)[C@H]6O[C@@H]6O[C@@H](C)[C@H](O)[C@@H](O)[C@H]6O)CC[C@]5(C)[C@H]4CC[C@]3(C)[C@H]1[C@@H]2C,Potency,[2],inactive
CO/C1=C/C(C)=C\[C@@H](C)[C@@H](O)[C@@H](C)C/C(C)=C\C=C/[C@H](OC)[C@@H]([C@@H](C)[C@@H](O)[C@H](C)[C@@]2(O)C[C@@H](O)[C@H](C)[C@@H](C(C)C)O2)OC1=O,Potency,[1],inactive
same,Potency,[2],inactive
CCCCCCC(C)(C)c1cc(O)c2c(c1)OC(C)(C)C1CC=C(CO)C[C@H]21 (some centres undefined),Potency,[1],13.1 µM (active)
same,Potency,[2],inactive
N#CC(O[C@@H]1O[C@H](CO[C@@H]2O[C@H](CO)[C@@H](O)[C@H](O)[C@H]2O)[C@@H](O)[C@H](O)[C@H]1O)c1ccccc1 (some centres undefined),Potency,[1],inactive
same,Potency,[2],inactive
COC(=O)[C@]12CCC(C)(C)C[C@H]1[C@H]1C(=O)C=C3[C@@]4(C)C=C(C#N)C(=O)C(C)(C)[C@@H]4CC[C@@]3(C)[C@]1(C)CC2,Potency,[1],1.17 µM (active)
same,Potency,[2],inactive
COc1ccc2c(c1O)-c1cccc3c1C(C2)N(C)CC3 (centres undefined),Potency,[3],inactive
same,outcome,[4],inactive
same,Potency,[5],inactive
same,Potency,[6],inactive
same,Potency,[7],inactive
same,Potency,[8],inactive
same,Potency,[9],inactive
same,outcome,[10],inactive
same,activation,[11],1.19%
Oc1ccc2c3c1O[C@H]1[C@@H](O)CC[C@@]4(O)C(C2)N(CC2CCC2)CCC314 (some centres undefined),Potency,[3],inactive
same,outcome,[4],inactive
same,Potency,[5],inactive
same,Potency,[6],inactive
same,Potency,[7],inactive
same,Potency,[8],inactive
same,outcome,[10],inactive
same,activation,[11],1.31%
